Several values for one entry are separate records, joined by “and”; a condition that tells them apart may be missing. Equal values may be shown once. Records with an inconclusive call do not appear. Entries that show only a call come without a potency. Activity calls are given as the source filed them. The call rests on the fitted dose curve; in most records, active means well fitted cell-killing curve with a large enough effect; inconclusive means small, poorly fitted or top-dose-only effect; inactive means no such curve, though single readings can be large or run the other way.
Assay: qHTS of pediatric cancer cell lines to identify multiple opportunities for drug repurposing: Primary screen for LAN-5 cells (AID 1347100)
Conditions: LAN-5 neuroblastoma viability, CellTiter-Glo luminescence, 48 h; series mostly up to 46 µM; activity change, negative = cytotoxic: at the top concentration
Summary of the method: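 Cells (500-1,000/well) in growth media were settled 5 h at 37 degrees C, then given compounds for 48 h. Viability was read as CellTiter-Glo luminescence. Primary runs used MIPE at 11 points (0.78 nM-46 µM) and NPC at 8 points (0.59 nM-46 µM); follow-ups used 11 points.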
Potency means the concentration at half of the fitted maximal effect.

Row | Compound | Potency | activity change, negative = cytotoxic
1 | CS(=O)(=O)CCNCc1ccc(-c2ccc3ncnc(Nc4ccc(OCc5cccc(F)c5)c(Cl)c4)c3c2)o1 | 16.6 µM (active) | –
2 | CC(C(=O)O)c1cccc(C(=O)c2ccccc2)c1 (centres undefined) | inactive | –
3 | Cn1c(=O)c2c(ncn2C)n(C)c1=O | inactive | –
4 | Nc1nnc(-c2cccc(Cl)c2Cl)c(N)n1 | inactive | –
5 | Clc1ccccc1C(c1ccccc1)(c1ccccc1)n1ccnc1 | – | -27.6% (inactive)
6 | CC(=O)OCC(CCn1cnc2cnc(N)nc21)COC(C)=O | inactive | –
7 | CN(Cc1cnc2nc(N)nc(N)c2n1)c1ccc(C(=O)N[C@@H](CCC(=O)O)C(=O)O)cc1 | 0.0526 µM (active) | –
8 | CC(C)C(=O)Nc1ccc([N+](=O)[O-])c(C(F)(F)F)c1 | – | -20.9% (inactive)
9 | CN1CCN(CCCN2c3ccccc3Sc3ccc(Cl)cc32)CC1 | 9.35 µM (active) | –
10 | CC[C@@]1(O)C(=O)OCc2c1cc1n(c2=O)Cc2cc3c(CN(C)C)c(O)ccc3nc2-1 | 47.3 nM (active) and 41.8 nM (active) | –
11 | COc1ccc(CCN(C)CCCC(C#N)(c2ccc(OC)c(OC)c2)C(C)C)cc1OC (centres undefined) | inactive | –
12 | CC1(CN2CCC(n3c(=O)[nH]c4ccccc43)CC2)OCc2ccccc2-n2cccc21 (centres undefined) | inactive | –
13 | Cc1cnc(C(=O)NCCc2ccc(S(=O)(=O)NC(=O)NC3CCCCC3)cc2)cn1 | inactive | –
14 | Cc1cn([C@H]2C[C@H](N=[N+]=[N-])[C@@H](CO)O2)c(=O)[nH]c1=O | inactive | –
15 | CC1COc2c(N3CCN(C)CC3)c(F)cc3c(=O)c(C(=O)O)cn1c23 (centres undefined) | – | 6.53% (inactive)
16 | CCOC(=O)Nc1ccc(NCc2ccc(F)cc2)nc1N | inactive | –
17 | COc1cc2nc(N3CCN(C(=O)C4COc5ccccc5O4)CC3)nc(N)c2cc1OC (centres undefined) | – | -19.3% (inactive)
18 | O=C1Cc2cc(CCN3CCN(c4nsc5ccccc45)CC3)c(Cl)cc2N1 | – | -16.1% (inactive)
19 | CN1CCC(=C2c3ccccc3CC(=O)c3sccc32)CC1 | – | -7.41% (inactive)
20 | Cc1ccc(-c2cc(C(F)(F)F)nn2-c2ccc(S(N)(=O)=O)cc2)cc1 | inactive | –
21 | CC(C)(C)C(=O)Oc1ccc(S(=O)(=O)Nc2ccccc2C(=O)NCC(=O)O)cc1 | inactive | –
22 | CC#C[C@]1(O)CC[C@H]2[C@@H]3CCC4=CC(=O)CCC4=C3[C@@H](c3ccc(N(C)C)cc3)C[C@@]21C | 16.8 µM (active) and 209 nM (active) | –
23 | CC1(C)O[C@H]2CC(=O)OC[C@]23[C@H]2CC[C@@]4(C)[C@H](c5ccoc5)OC(=O)[C@H]5O[C@]54[C@]2(C)C(=O)C[C@@H]13 | inactive | –
24 | Clc1ccc2c(c1)C(N1CCNCC1)=Nc1ccccc1O2 | inactive | –
25 | CN(C)C(=N)N=C(N)N | inactive | –
26 | Cn1ccc2cc3c(cc21)CCN3C(=O)Nc1cccnc1 | – | 11.2% [at 16.1 µM] (inactive)
27 | CC[N+](CC)(CC)CCOc1cccc(OCC[N+](CC)(CC)CC)c1OCC[N+](CC)(CC)CC | inactive | –
28 | CN(CCOc1ccc(NS(C)(=O)=O)cc1)CCc1ccc(NS(C)(=O)=O)cc1 | inactive | –
29 | Clc1ccc2nsnc2c1NC1=NCCN1 | inactive | –
